The text below walks through data of PubChem BioAssay (NCATS).

Results filed as inconclusive are left out. Calls of active or inactive are those of the source. Unless noted, the call rests on the fitted dose curve; in most records, active means well fitted curve in the direction sought with a large enough effect; inconclusive means small, poorly fitted or top-dose-only effect, or another doubt; inactive means no such curve, though single readings can be large; an effect the other way counts as inactive or inconclusive.

For experiment [1], the target named is Aldehyde dehydrogenase, mitochondrial (Homo sapiens) (UniProt P05091). As to the kind of experiment: qHTS for Inhibitors of the Aldehyde Dehydrogenase Family (ALDH2) Confirmatory screens (AID 2061303; active means well fitted inhibition curve with a large enough effect; title and protocol of this record describe different tests; further: nearly all actives have a fitted effect of over 45% in size; further: potency means the concentration at half of the fitted maximal effect).
Experiment [2] has the same target. Description: qHTS for Inhibitors of the Aldehyde Dehydrogenase Family (ALDH2) Primary screen (AID 2061308). Further: nearly all actives have a fitted effect of over 55% in size. Further: potency means the concentration at half of the fitted maximal effect. For orientation: Quantitative high-throughput screening tests each substance at several concentrations.
Experiment [3] concerns the target Retinal dehydrogenase 2 (Homo sapiens) (UniProt O94788). Description: qHTS for Inhibitors of the Aldehyde Dehydrogenase Family (ALDH1A2) Confirmation screens (AID 2061314). Further: nearly all actives have a fitted effect of over 65% in size. Further: potency means the concentration at half of the fitted maximal effect.
Experiment [4] deals with Retinaldehyde dehydrogenase 3 (Homo sapiens) (UniProt P47895). Description: qHTS for Inhibitors of the Aldehyde Dehydrogenase Family (ALDH1A3) Primary screen (AID 2061315). Further: potency means the concentration at half of the fitted maximal effect.
Experiment [5] deals with Aldehyde dehydrogenase 1A1 (Homo sapiens) (UniProt P00352). Description: qHTS for Inhibitors of the Aldehyde Dehydrogenase Family (ALDH1A1) Confirmatory screens (AID 2061316). Further: nearly all actives have a fitted effect of over 65% in size. Further: potency means the concentration at half of the fitted maximal effect.
Experiment [6] in a line: qHTS for Inhibitors of the Aldehyde Dehydrogenase Family (ALDH1A2, ALDH1A3, ALDH2, ALDH3A1) (AID 2061307). Further: nearly all actives have a fitted effect of over 50% in size.
In experiment [7] the target is Retinaldehyde dehydrogenase 3 (Homo sapiens) (UniProt P47895). Description: qHTS for Inhibitors of the Aldehyde Dehydrogenase Family (ALDH1A3) Confirmatory screens (AID 2061311). Further: potency means the concentration at half of the fitted maximal effect; nearly all actives have a fitted effect of over 60% in size.
Experiment [8] shares this target. Description: qHTS for Inhibitors of the Aldehyde Dehydrogenase Family (ALDH1A3) Validation screen (AID 2061312). Further: nearly all actives have a fitted effect of over 45% in size. Further: potency means the concentration at half of the fitted maximal effect.
Experiment [9] in a line: BET inhibitor-based combinations targeting novel dependencies in MECOM-rearranged (r) AML: OCI-AML3 cell line (AID 2202232). Further: potency means the concentration at half of the fitted maximal effect; nearly all actives have a fitted effect of over 35% in size. The conditions noted are these: Potency: OCI-AML3 viability. Put shortly: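 Here, 11-point titrations of each agent were applied to 500 seeded cells and incubated 48 hr; CellTiter-Glo signal, scaled against DMSO and empty wells, was integrated as AUC, then Z-scored within the individual line.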

Experiment [10] is described as follows: BET inhibitor-based combinations targeting novel dependencies in MECOM-rearranged (r) AML: MV-4-11 cell line (AID 2202233). Further: potency means the concentration at half of the fitted maximal effect; nearly all actives have a fitted effect of over 45% in size. In outline: (§1)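 Normalized to DMSO and empty-well controls, the luminescence data from CellTiter-Glo after 48 hr drug exposure were fitted across 11 concentrations. Reported metrics are area under the dose-response curve and its Z-transformed form.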

The nature of experiment [11]: BET inhibitor-based combinations targeting novel dependencies in MECOM-rearranged (r) AML: UCSD-AML1 cell line (AID 2202235). Further: series mostly up to about 46 µM; nearly all actives have a fitted effect of over 40% in size. In outline: as §1

With `CC(C)(O)C1CC=C(C(=O)OCC2OC(Oc3c(O)cc(C(=O)O)cc3O)C(O)C(O)C2O)CC1` (stereo not drawn), the Potency result in experiment [1], in experiment [2], in [3] and in experiment [4] was “inactive” in each case.
Turning to `O=C(/C=C/c1cccnc1)Nc1cccc([S+](=O)([O-])Nc2ccccc2F)c1`, the Potency result in [1], in experiment [2], in experiment [4] and in experiment [5] was “inactive” in each case. The Potency in experiment [3] is 11.3 µM (active).
Consider `COc1cc(/C=C/C(=O)O[C@H]2[C@H](O)[C@@H](CO)O[C@@]2(CO)O[C@H]2O[C@H](CO)[C@@H](O)[C@H](O)[C@H]2O)cc(OC)c1O`, for which the Potency entry in experiment [2] was “inactive”.
For the molecule `O=C1c2ccccc2NC(c2ccc(-c3ccc(-c4ccccc4)cc3)o2)N1O` (stereo not drawn), the Potency was 3.57 µM (active) in [1], 1.58 µM (active) in [2], 5.65 µM (active) in experiment [3] and 4 µM (active) in experiment [5]. For the same molecule, in experiment [4], the Potency entry is “inactive”.
Turning to `COc1ccc(C2Nc3ccccc3C(=O)N2Cc2cccnc2)cc1COc1ccc(NC(C)=O)cc1` (stereo not drawn), the values for the Potency in [1] and in experiment [3] were 15.8 µM (active) and 10.1 µM (active), respectively. For the same molecule, the Potency result in experiment [2] and in [4] was “inactive” each time.
With `Cc1c(-c2ccccc2)no[n+]1[O-]`, the Potency entry in [1], in experiment [2], in [3], in experiment [4] and in [5] was “inactive” in each case.
As for `c1cc(NCCc2c[nH]c3ccccc23)cc(Nc2ccncc2)c1`, the Potency in [1] is 25.1 µM (active); in experiment [2], 10 µM (active); in [5] it was 11.3 µM (active). Moreover, the Potency result in experiment [4] is “inactive”.
In the case of `Cc1coc2c1C(=O)C(=O)c1c-2ccc2c(C)cccc12`, the Potency was 4.49 µM (active) in experiment [6], 12.7 µM (active) in [7], 11.3 µM (active) in experiment [3] and 3.57 µM (active) in experiment [5].
For the molecule `CC1CC=C2C1CC1(O)C(=O)CC2(C)C1(C)CO` (stereo not drawn), the Potency entry in experiment [2] was “inactive”.
Take `COc1ccc(C(=O)N(Cc2ccco2)Cc2cccs2)c(O)c1`: the Potency result in experiment [1], in experiment [2] and in experiment [4] was “inactive” throughout. In addition, the Potency is 22.5 µM (active) in experiment [3] and 12.7 µM (active) in experiment [5].
`COc1ccc(C2Nc3ccccc3C(=O)N2Cc2ccccc2)cc1COc1ccccc1OC` (stereo not drawn): the Potency entry in experiment [1], in experiment [2] and in experiment [4] was “inactive” in each case. For the same molecule, in experiment [3], the Potency is 8.96 µM (active).
`Cc1ccc(CNc2ccc(N3CCN(C(=O)OC(C)(C)C)CC3)cc2)cc1`: the Potency result in [1], in experiment [2] and in experiment [4] was “inactive” in each case.
`COc1ccnc(NC(=S)N2CCN(c3ccc(Cl)c(Cl)c3)CC2)c1`: the Potency is 4.47 µM (active) in experiment [1], 15.8 µM (active) in experiment [2], 3.57 µM (active) in experiment [3] and 4 µM (active) in [5].
Regarding `OCC1OC(Oc2cc(O)cc(/C=C/c3ccc(OC4OC(CO)C(O)C(O)C4O)cc3O)c2)C(O)C(O)C1O` (stereo not drawn), the Potency in experiment [6] was 10 µM (active); in experiment [4], 4.47 µM (active). The Potency result in [2] is “inactive”.
On to `Cc1ccnc(NC(=S)N2CCN(c3cccc(Cl)c3Cl)CC2)c1`, for which the Potency in [1] was 11.3 µM (active); in experiment [2] it was 6.31 µM (active); in [3], 14.2 µM (active); in [5], 3.18 µM (active).
In the case of `COC(=O)c1c(C)cc(OC(=O)c2c(C)cc(OC)cc2OC)cc1O[C@@H]1O[C@H](CO)[C@@H](O)[C@H](O)[C@H]1O`, the Potency result in [1], in experiment [2] and in experiment [4] was “inactive” each time.
In the case of `O=C1c2ccccc2NC(c2ccc(-c3ccc(F)cc3)o2)N1O` (stereo not drawn), the Potency in experiment [1] is 1.58 µM (active); in experiment [2], 3.55 µM (active); in experiment [3] it was 12.7 µM (active); in experiment [5], 2.52 µM (active). Also, in experiment [4], the Potency result was “inactive”.
For the molecule `Nc1cccc(CNC(=O)c2ccc(Oc3ccc(OCc4cccc(F)c4)cc3)nc2)c1`, the Potency entry in [1], in experiment [8], in experiment [3] and in experiment [4] was “inactive” each time.
`[O-][n+]1onc(-c2ccccc2)c1/C=N/O`: the Potency entry in experiment [1], in experiment [2], in experiment [3], in experiment [4] and in experiment [5] was “inactive” each time.
Turning to `CC(O)CCC1C(CO[C@@H]2O[C@H](CO)[C@@H](O)[C@H](O)[C@H]2O)CC(O)CC1(C)C` (stereo partly drawn), the Potency result in experiment [6], in experiment [2] and in experiment [3] was “inactive” each time. For the same molecule, the Potency in experiment [7] is 3.92 µM (active); in [4] it was 6.31 µM (active).
On to `CN1CCN(C(=O)CN[C@@H]2C[C@H]2c2ccc(OCc3ccccc3)cc2)CC1`, for which the Potency in experiment [1] is 14.1 µM (active); in experiment [7], 3.98 µM (active); in [8], 1.41 µM (active); in experiment [5], 20.1 µM (active).
For `CC(CC(C)O[C@@H]1O[C@H](CO)[C@@H](O)[C@H](O)[C@H]1O)OC(=O)/C=C/c1ccc(O)cc1` (stereo partly drawn), the Potency entry in experiment [1], in experiment [2], in [3] and in experiment [4] was “inactive” throughout.
In the case of `O=C(OCC#CCSc1nnc(-c2cccc3ccccc23)o1)C1CC1`, the Potency result in [1], in experiment [2] and in experiment [4] was “inactive” each time.
As for `S=C(NCc1ccc2c(c1)OCO2)N1CCN(c2ncnc3c2oc2ccccc23)CC1`, the Potency in experiment [6] was 1.58 µM (active); in [3], 11.3 µM (active); in experiment [9] it was 2.95 µM (active); in [10], 16.6 µM (active). Besides, the Potency entry in experiment [2], in [8], in [4], in experiment [5] and in experiment [11] was “inactive” in each case.
With `C=C1CC[C@H]2[C@@](C)(CCC(O)[C@@]2(C)CO)[C@@H]1CCC1=CCOC1=O` (stereo partly drawn), in experiment [2], the Potency result is “inactive”.
On to `Nc1ncc(-c2cccc(-c3nn4c(=O)cc(N5CCNCC5)nc4s3)c2)cn1`, for which the Potency was 14.2 µM (active) in experiment [1] and 11.3 µM (active) in experiment [3]. The Potency entry in experiment [2] and in experiment [4] was “inactive” throughout.
